“And” between values parts separate entries of the source, which are not always exact repeats. Identical values can stand only once. Out of some 370,000 compounds screened, about 2,300 (0.62%) were called active.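 The calls were made as follows: active = lowest replicate activation of at least 40%, so every replicate reaches that level; inactive = the rest.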 Many of the other results were omitted from the sample, so actives are more common in it than they were. Where a structure was tested more than once in an assay, its records may differ in their call.

The nature of this assay: GLuc luminescence reporter in INS-1E cells, primary screen for activators of glucose-dependent secretion of insulin (AID 743287).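 Also: 0% = median of neutral control wells and 100% = median of IBMX positive control wells.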 As to conditions: INS-1E GLuc reporter insulin secretion, 2-3 h, at 16.6 µM, stronger effect = higher value.
For `COC(=O)[C@H]1[C@H](CO)[C@H]2Cn3c(ccc(C4=CCCC4)c3=O)[C@@H]1N2C(=O)CC1CC1`, the activation was -1.71% (inactive). In the case of `CCCCCCCCCCCCn1ccc(=N)cc1`, the activation was 212% (active). In the case of `O=C(O)[C@H]1[C@H](CO)[C@H]2Cn3c(cccc3=O)[C@@H]1N2C(=O)c1ccccc1`, the activation was 0.382% (inactive). In the case of `C=CCN1[C@@H]2CN(S(C)(=O)=O)C[C@H]1C2c1ccc(Br)cc1` (stereo not given in full), the activation was 17.3% (inactive).

For the compound `CC(=O)N1C[C@@H]2C(c3ccc(Br)cc3)[C@H](C1)N2C` (stereo not given in full), the activation is 27.1% (inactive) and -21.4% (inactive). With `Cc1ccc(CN2CCCC(C(=O)c3ccc4c(c3)OCO4)C2)cc1C` (stereo not given), the activation is -7.76% (inactive). To `COC(=O)C[C@H]1CC[C@H]2NC[C@@H](O)COC[C@@H]2O1` belongs 44% (active) and 14.5% (inactive); to `COC(=O)C[C@@H]1CC[C@@H]2NC[C@@H](O)COC[C@H]2O1`, 7.25% (inactive). In the case of `CCC(C)NC1(c2ccccc2)CCCCC1` (stereo not given), the activation was 12.2% (inactive). In the case of `COC(=O)[C@@H]1[C@@H](CO)[C@@H]2Cn3c(ccc(C4=CCCCC4)c3=O)[C@H]1N2CC1CC1`, the activation is 6.37% (inactive). To `COc1cccc(CN2CCCC(C(=O)c3ccccc3SC)C2)c1O` (stereo not given) belongs -0.167% (inactive); to `FC(F)(F)CN1CC2NC(C1)C2c1ccc(Br)cc1` (stereo not given), -10.5% (inactive); to `COc1ccc(C(=O)C2CCCN(Cc3ccc(C)s3)C2)cc1OC` (stereo not given), 53.8% (active).

As to `COc1ccccc1CN1[C@@H](CO)[C@@H](c2ccccc2)C12CN(C(=O)Cc1ccccc1)C2`, the activation was -6.56% (inactive). Take `CC(C)Nc1nc(Cl)nc(NC(C)C)n1`: the activation is 50.3% (active). To `C[C@@H]1CN([C@H](C)CO)C(=O)CCCn2cc(nn2)CO[C@@H]1CN(C)C(=O)Oc1cccc2ccccc12` belongs -14.5% (inactive). As for `FC(F)(F)CN1CC2C(c3ccc(Br)cc3)C(C1)N2CC1CC1` (stereo not given), the activation was -3.91% (inactive).

As to `COc1cccc(-c2ccc3n(c2=O)C[C@H]2[C@H](CO)[C@@H](C(=O)O)[C@@H]3N2C(=O)c2cnccn2)c1`, the activation is 14.6% (inactive).

For `CCN(CC)C(=O)[C@@H]1C=C2c3cccc4[nH]c(Br)c(c34)C[C@H]2N(C)C1`, the activation was 13.7% (inactive). Consider `CC(Cc1ccccc1)NCCC(c1ccccc1)c1ccccc1` (stereo not given), for which the activation is 182% (active). Consider `O=C(O)[C@H]1[C@H](CO)[C@H]2Cn3c(ccc(-c4ccccc4F)c3=O)[C@@H]1N2C(=O)c1cccnc1`, for which the activation is 19.1% (inactive). On to `C/C=C/c1ccc(C2[C@@H]3CN(S(C)(=O)=O)C[C@H]2N3)cc1` (stereo not given in full), for which the activation was -6.54% (inactive). For the compound `CC(Cc1ccccc1)NC=O` (stereo not given), the activation was 3.77% (inactive). As for `Clc1ccc([C@@H]2CC3CCC2N3)cn1` (stereo not given in full), the activation was -8.41% (inactive). Turning to `COc1ccc2c(c1)[C@@]13CCCCC1[C@@H](C2)NCC3` (stereo not given in full), the activation was 8.42% (inactive).

The record behind these values is PubChem BioAssay AID743287 (Broad Institute, 2014).
